Data published in PubChem BioAssay (NCI).
The panel holds about 83,000 compounds, 20% with a hit somewhere; the sample as a whole holds those more often.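 Method: cells in 96-well plates; compound added at one concentration; 48 h incubation; percent growth measured; values under 10 scored active.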 Activity calls are given as the source filed them.

How the values were obtained:
Assay in all cases: NCI-60 one-dose screen, 48 h (100 = growth as untreated, 0 = no growth, -100 = all killed)
Conditions in all cases: 10 µM unless noted
T-47D breast = test system: T-47D breast
MDA-MB-435 melanoma = test system: MDA-MB-435 melanoma
SW-620 colon = test system: SW-620 colon
MCF7 breast = test system: MCF7 breast
HCT-116 colon = test system: HCT-116 colon
HCC-2998 colon = test system: HCC-2998 colon
KM12 colon = test system: KM12 colon
BT-549 breast = test system: BT-549 breast

Measured: growth

Cn1ncc2c(=O)nc3c(-c4ccccc4)n[nH]n3c21
inactive: T-47D breast 95.6% | MDA-MB-435 melanoma 101% | SW-620 colon 107% | MCF7 breast 92.8% | HCT-116 colon 97.6% | HCC-2998 colon 99.2% | KM12 colon 113%

O=C1C=C(O)C(=O)C(CC2=C(O)C(=O)C=C(O)C2=O)=C1O
inactive: T-47D breast 104% | MDA-MB-435 melanoma 100% | SW-620 colon 97.8% | MCF7 breast 105% | HCT-116 colon 106% | HCC-2998 colon 97.2% | KM12 colon 104%

O=C(O)c1ccc(NC(=O)c2ccc(-c3cccc([N+](=O)[O-])c3)o2)cc1
inactive: T-47D breast 102% | BT-549 breast 107% | SW-620 colon 96% | MCF7 breast 89.8% | HCT-116 colon 105% | HCC-2998 colon 99.3% | KM12 colon 99.5%

COc1ccc(CN2c3ccccc3Sc3ccccc32)cc1O
inactive: T-47D breast 27.5% | BT-549 breast 54.5% | SW-620 colon 31% | MCF7 breast 26% | HCT-116 colon 12.9% | KM12 colon 17.6%

COc1ccc(C(=O)c2sc3nc4c(c(-c5cccnc5)c3c2N)CCCC4)cc1OC
inactive: BT-549 breast 74.6% | MDA-MB-435 melanoma 91.7% | SW-620 colon 107% | MCF7 breast 90.2% | HCT-116 colon 88.2% | HCC-2998 colon 110% | KM12 colon 76.3%

COc1ccc(N=Nc2nccs2)c(O)c1
inactive: T-47D breast 36.5% | BT-549 breast 74.1% | SW-620 colon 34.4% | MCF7 breast 20.4% | HCT-116 colon 22.3% | HCC-2998 colon 60.8% | KM12 colon 33.3%

OCc1ccc(N2CCc3cccc(F)c3C2)cc1Cl
active: T-47D breast 1.88% [0.1 µM]
inactive: BT-549 breast 114% [0.1 µM] | SW-620 colon 34.5% [0.1 µM] | MCF7 breast 12.8% [0.1 µM] | HCT-116 colon 18.1% [0.1 µM] | HCC-2998 colon 81% [0.1 µM] | KM12 colon 101% [0.1 µM]

CSc1nc(NCCN2CCOCC2)c(C#N)c(-c2cccc([N+](=O)[O-])c2)n1
inactive: T-47D breast 96.8% | BT-549 breast 94.2% | SW-620 colon 99.8% | MCF7 breast 89.4% | HCT-116 colon 98.8% | HCC-2998 colon 112% | KM12 colon 98.7%

Cc1nc2c3c(-c4ccccc4)c(-c4ccccc4)oc3ncn2n1
inactive: T-47D breast 70% | BT-549 breast 101% | SW-620 colon 96.9% | MCF7 breast 101% | HCT-116 colon 88.5% | HCC-2998 colon 96.2% | KM12 colon 99.3%

C=C(C)[C@@H]1CC[C@]2(C(=O)OC)CC[C@]3(C)[C@H](CC[C@@H]4[C@@]5(C)C/C(=C/c6ccc(OC)cc6)C(=O)C(C)(C)[C@@H]5CC[C@]43C)[C@@H]12
inactive: T-47D breast 101% | BT-549 breast 96.6% | SW-620 colon 62.5% | MCF7 breast 49.1% | HCT-116 colon 41.8% | HCC-2998 colon 92.4% | KM12 colon 94.3%

CC(C)c1c(C(=O)c2ccccc2)c(-c2ccccc2)c(-c2ccc(F)cc2)n1CC[C@@H](O)C[C@@H](O)CC(=O)O
inactive: T-47D breast 91.4% | BT-549 breast 70.2% | SW-620 colon 76.2% | HCT-116 colon 47.4% | HCC-2998 colon 85.6% | KM12 colon 91%

CC(C)(C)CC(C)(C)c1ccc(OCCOCC[N+](C)(C)Cc2ccccc2)cc1
active: T-47D breast -7.78% | MDA-MB-435 melanoma -81.1% | SW-620 colon -39.2% | MCF7 breast -80.4% | HCT-116 colon -27.9% | HCC-2998 colon -32.5% | KM12 colon -91.3%

Cn1ccnc1C(=O)/C=C/c1ccccc1
active: SW-620 colon 5.92% | MCF7 breast 2.27% | HCT-116 colon 9.05% | KM12 colon -20.6%
inactive: T-47D breast 18.4% | MDA-MB-435 melanoma 10.8%

COc1ccc(CN2c3ccccc3Oc3ccccc32)cc1O
inactive: T-47D breast 30.6% | BT-549 breast 39.9% | SW-620 colon 27% | MCF7 breast 27.3% | HCT-116 colon 13.7% | KM12 colon 20.9%

CC(=O)c1cc(C(=O)c2ccc3c(c2)Sc2ccccc2N3)n2ccccc12
active: HCT-116 colon 0.708% | KM12 colon 9.91%
inactive: T-47D breast 43% | BT-549 breast 45.8% | SW-620 colon 23.9% | MCF7 breast 24.7%

N#Cc1cnn(-c2nc3c(Cl)cccc3s2)c1N
inactive: BT-549 breast 90.4% | MDA-MB-435 melanoma 87.1% | SW-620 colon 94.7% | MCF7 breast 68.1% | HCT-116 colon 61.7% | HCC-2998 colon 91.1% | KM12 colon 88.7%

CCCSc1ccc2nc(NC(=O)OC)[nH]c2c1
active: HCC-2998 colon -4.45%
inactive: T-47D breast 57.4% | BT-549 breast 45.5% | SW-620 colon 24% | HCT-116 colon 15.5% | KM12 colon 14%

C=C1c2nc3ccccc3n2C=C(c2ccc(OC)cc2)N1Cc1ccccc1
inactive: T-47D breast 59.9% | MDA-MB-435 melanoma 95.1% | SW-620 colon 88.7% | MCF7 breast 86.3% | HCT-116 colon 73.7% | HCC-2998 colon 82.1% | KM12 colon 98.5%

O=[N+]([O-])c1ccccc1/C=N\NC(=S)N/N=C/c1ccccc1[N+](=O)[O-]
inactive: T-47D breast 61% | BT-549 breast 47.4% | SW-620 colon 23.9% | MCF7 breast 58.9% | HCT-116 colon 18.9% | HCC-2998 colon 73.5% | KM12 colon 17%

CC(C)CSc1nc(N)nc2c1ncn2C1OC(CO)C(O)C1O (stereo not given)
inactive: T-47D breast 106% | MDA-MB-435 melanoma 91% | SW-620 colon 94.4% | MCF7 breast 99.5% | HCC-2998 colon 102% | KM12 colon 96.7%

NC(=O)c1cc(Cl)ccc1NC(=O)/C=C/c1ccccc1
inactive: T-47D breast 14.9% | SW-620 colon 26.1% | MCF7 breast 10.9% | HCT-116 colon 29.2% | HCC-2998 colon 60.1%
active: MDA-MB-435 melanoma -13.3% | KM12 colon 9.48%
